# Laboratory results from PMC7862700, “An all-to-all approach to the identification of sequence-specific readers for epigenetic DNA modifications on cytosine”.
# How the values were obtained:
# Experiment in all cases: DAPPL (digital affinity profiling via proximity ligation, sequencing); 10 mM Tris-HCl pH 7.5, 50 mM NaCl, 1 mM DTT, 4% glycerol, room temperature, 30 min; GST-TFs on glutathione beads, 16-mer random dsDNA library, 0.1% formaldehyde crosslink after washing; high values mean tight binding
# FLI1 = biological target: T1, FLI1 (Homo sapiens, UniProt Q01543 1-452); details: protein: recombinant; tags: N-terminal GST; dsDNA, one strand shown
# T1 sequence: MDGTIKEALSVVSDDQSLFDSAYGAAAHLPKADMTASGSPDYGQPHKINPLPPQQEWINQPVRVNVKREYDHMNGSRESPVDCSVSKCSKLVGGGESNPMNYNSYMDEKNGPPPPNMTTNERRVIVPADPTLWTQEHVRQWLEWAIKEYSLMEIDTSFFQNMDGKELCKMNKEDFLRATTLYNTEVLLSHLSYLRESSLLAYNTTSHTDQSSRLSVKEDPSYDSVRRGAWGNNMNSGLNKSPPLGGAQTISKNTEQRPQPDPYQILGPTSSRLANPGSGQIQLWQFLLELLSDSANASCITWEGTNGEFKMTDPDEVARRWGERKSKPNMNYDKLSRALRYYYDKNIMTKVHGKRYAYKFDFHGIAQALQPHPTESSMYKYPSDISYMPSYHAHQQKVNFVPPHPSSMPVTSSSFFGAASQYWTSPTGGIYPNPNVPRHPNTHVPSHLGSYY
# Summary of the method: (§1)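 GST fusions of human transcription factors were expressed in yeast and captured with glutathione beads. Once given DNA barcodes and pooled alongside a tag-only sample, they were incubated for 30 min at room temperature with 200 nmole of a random double-stranded 16-mer DNA library in Tris/NaCl/DTT/glycerol buffer, then washed, crosslinked (0.1% formaldehyde), proximity-ligated, PCR-amplified and sequenced on an Illumina NextSeq500. The binding signal of each hexamer is its read frequency for a factor divided by its frequency for the tag-only sample.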
# ELK1 = biological target: T2, ELK1 (Homo sapiens, UniProt P19419 1-428); details: protein: recombinant; tags: N-terminal GST; dsDNA, one strand shown
# T2 sequence: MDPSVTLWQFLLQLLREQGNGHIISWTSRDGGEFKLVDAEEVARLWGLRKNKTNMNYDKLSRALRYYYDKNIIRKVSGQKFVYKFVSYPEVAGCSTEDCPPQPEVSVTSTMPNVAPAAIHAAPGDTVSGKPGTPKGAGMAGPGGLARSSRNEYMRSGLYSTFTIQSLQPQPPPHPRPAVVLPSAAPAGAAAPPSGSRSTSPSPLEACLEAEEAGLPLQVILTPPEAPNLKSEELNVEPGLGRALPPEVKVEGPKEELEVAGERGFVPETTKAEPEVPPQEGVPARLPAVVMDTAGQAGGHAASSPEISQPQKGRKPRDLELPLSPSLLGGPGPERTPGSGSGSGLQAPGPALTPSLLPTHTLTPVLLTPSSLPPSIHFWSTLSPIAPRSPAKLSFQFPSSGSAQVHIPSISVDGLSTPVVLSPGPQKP
# Summary of the method: as §1
# GABPA = biological target: T3, GABPA (Homo sapiens, UniProt Q06546 1-454); details: protein: recombinant; tags: N-terminal GST; dsDNA, one strand shown
# T3 sequence: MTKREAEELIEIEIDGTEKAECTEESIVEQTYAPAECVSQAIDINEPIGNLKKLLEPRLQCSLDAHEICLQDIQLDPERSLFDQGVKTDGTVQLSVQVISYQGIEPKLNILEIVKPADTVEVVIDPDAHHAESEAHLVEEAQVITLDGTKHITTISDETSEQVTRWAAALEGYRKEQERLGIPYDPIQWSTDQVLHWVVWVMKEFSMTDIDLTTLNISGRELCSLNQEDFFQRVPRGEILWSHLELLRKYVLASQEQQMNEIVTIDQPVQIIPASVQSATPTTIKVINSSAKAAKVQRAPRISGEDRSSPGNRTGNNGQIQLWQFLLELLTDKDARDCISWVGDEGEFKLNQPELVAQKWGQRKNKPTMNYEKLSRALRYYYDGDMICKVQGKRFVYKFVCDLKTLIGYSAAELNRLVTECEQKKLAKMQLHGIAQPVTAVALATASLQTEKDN
# Summary of the method: as §1
# ERG = biological target: T4, ERG (Homo sapiens, UniProt P11308 1-479); details: protein: recombinant; tags: N-terminal GST; dsDNA, one strand shown
# T4 sequence: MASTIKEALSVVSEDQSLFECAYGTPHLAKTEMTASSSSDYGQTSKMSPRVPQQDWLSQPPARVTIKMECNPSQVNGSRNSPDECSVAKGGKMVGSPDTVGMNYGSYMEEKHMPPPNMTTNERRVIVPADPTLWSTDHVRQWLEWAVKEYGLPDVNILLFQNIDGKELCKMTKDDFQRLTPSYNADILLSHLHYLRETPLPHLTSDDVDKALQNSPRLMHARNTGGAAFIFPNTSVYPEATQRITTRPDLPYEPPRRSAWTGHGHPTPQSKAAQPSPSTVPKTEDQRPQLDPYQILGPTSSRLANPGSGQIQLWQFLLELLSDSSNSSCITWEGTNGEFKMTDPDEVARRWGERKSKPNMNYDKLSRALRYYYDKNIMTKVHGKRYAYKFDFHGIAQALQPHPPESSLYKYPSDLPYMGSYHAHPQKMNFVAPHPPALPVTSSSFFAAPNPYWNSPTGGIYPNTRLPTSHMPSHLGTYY
# Summary of the method: as §1
# ELF1 = ELF1 (Homo sapiens, UniProt P32519 1-619); details: protein: recombinant; tags: N-terminal GST; dsDNA, one strand shown
# ELF1, sequence (P32519 whole entry): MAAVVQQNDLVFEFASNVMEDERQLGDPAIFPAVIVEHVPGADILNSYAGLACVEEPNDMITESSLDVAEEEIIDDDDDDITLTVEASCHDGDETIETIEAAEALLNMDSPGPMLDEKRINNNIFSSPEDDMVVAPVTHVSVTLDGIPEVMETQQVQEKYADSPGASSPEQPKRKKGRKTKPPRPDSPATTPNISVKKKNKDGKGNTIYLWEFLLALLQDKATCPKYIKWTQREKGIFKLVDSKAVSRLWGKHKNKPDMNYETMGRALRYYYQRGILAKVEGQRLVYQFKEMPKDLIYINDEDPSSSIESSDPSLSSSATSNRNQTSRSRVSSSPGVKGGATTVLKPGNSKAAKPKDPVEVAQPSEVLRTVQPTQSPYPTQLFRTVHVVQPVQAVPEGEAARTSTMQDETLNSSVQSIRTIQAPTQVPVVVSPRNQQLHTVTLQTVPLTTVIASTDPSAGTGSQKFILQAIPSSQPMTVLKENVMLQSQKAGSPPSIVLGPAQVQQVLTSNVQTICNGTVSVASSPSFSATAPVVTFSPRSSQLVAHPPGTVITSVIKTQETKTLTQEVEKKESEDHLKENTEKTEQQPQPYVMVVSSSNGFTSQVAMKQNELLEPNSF
# Summary of the method: as §1
# EHF = biological target: T5, EHF (Homo sapiens, UniProt Q9NZC4 1-300); details: protein: recombinant; tags: N-terminal GST; dsDNA, one strand shown
# T5 sequence: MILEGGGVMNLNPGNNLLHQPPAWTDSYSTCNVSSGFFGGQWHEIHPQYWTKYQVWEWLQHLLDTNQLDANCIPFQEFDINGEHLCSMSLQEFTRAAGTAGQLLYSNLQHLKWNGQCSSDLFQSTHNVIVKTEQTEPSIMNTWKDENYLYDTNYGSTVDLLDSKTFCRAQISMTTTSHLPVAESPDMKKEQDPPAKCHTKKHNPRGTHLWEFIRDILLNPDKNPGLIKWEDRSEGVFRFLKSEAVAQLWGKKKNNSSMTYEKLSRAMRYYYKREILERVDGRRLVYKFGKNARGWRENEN
# Summary of the method: as §1
# SPI1 = SPI1 (Homo sapiens, UniProt P17947 1-270); details: protein: recombinant; tags: N-terminal GST; dsDNA, one strand shown
# Summary of the method: as §1
# SPIB = SPIB (Homo sapiens, UniProt Q01892 1-262); details: protein: recombinant; tags: N-terminal GST; dsDNA, one strand shown
# SPIB, sequence (Q01892 whole entry): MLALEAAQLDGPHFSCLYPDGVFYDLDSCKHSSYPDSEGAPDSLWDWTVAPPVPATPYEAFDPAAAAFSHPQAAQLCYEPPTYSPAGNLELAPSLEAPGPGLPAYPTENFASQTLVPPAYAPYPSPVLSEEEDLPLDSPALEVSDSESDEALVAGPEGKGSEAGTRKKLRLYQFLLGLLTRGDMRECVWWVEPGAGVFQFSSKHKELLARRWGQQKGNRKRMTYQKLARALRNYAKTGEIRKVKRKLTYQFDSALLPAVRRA
# Summary of the method: as §1
# ELK3 = biological target: T6, ELK3 (Homo sapiens, UniProt P41970 1-407); details: protein: recombinant; tags: N-terminal GST; dsDNA, one strand shown
# T6 sequence: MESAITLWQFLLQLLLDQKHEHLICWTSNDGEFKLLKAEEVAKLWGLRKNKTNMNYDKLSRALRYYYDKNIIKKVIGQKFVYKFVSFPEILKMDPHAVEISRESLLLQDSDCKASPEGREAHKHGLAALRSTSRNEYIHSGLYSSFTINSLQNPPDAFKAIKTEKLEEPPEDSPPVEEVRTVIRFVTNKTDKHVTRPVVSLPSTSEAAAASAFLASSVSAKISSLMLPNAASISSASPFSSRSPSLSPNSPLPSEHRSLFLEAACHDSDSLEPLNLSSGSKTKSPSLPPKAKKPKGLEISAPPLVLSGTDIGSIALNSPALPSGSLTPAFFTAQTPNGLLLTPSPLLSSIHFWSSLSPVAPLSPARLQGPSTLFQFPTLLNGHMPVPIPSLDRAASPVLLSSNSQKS
# Summary of the method: as §1
# FEV = biological target: T7, FEV (Homo sapiens, UniProt Q99581 1-238); details: protein: recombinant; tags: N-terminal GST; dsDNA, one strand shown
# T7 sequence: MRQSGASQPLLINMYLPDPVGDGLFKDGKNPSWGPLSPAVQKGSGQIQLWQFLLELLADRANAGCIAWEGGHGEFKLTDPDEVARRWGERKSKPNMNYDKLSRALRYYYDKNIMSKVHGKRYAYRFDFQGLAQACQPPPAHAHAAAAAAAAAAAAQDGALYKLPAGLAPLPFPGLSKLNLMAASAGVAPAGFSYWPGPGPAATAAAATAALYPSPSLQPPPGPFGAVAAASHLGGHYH
# Summary of the method: as §1
# ETV5 = ETV5 (Homo sapiens, UniProt P41161 1-510); details: protein: recombinant; tags: N-terminal GST; dsDNA, one strand shown
# ETV5, sequence (P41161 whole entry): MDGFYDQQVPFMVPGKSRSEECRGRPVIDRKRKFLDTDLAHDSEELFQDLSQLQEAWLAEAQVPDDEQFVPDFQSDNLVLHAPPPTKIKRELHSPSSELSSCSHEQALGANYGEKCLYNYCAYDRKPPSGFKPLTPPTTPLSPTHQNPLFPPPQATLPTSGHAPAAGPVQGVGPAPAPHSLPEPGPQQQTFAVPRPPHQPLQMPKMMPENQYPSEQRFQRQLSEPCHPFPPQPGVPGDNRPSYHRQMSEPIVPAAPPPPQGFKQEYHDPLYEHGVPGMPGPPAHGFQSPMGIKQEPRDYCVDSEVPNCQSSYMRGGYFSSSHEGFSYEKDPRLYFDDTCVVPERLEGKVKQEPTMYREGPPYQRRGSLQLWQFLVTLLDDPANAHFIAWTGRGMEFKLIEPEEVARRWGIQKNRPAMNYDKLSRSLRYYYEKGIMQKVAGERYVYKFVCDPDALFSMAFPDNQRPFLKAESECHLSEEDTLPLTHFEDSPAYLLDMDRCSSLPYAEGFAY
# Summary of the method: as §1
# HSF1 = HSF1 (Homo sapiens, UniProt Q00613 1-529); details: protein: recombinant; tags: N-terminal GST; chain copies: 3; dsDNA, one strand shown
# HSF1, sequence (Q00613 whole entry): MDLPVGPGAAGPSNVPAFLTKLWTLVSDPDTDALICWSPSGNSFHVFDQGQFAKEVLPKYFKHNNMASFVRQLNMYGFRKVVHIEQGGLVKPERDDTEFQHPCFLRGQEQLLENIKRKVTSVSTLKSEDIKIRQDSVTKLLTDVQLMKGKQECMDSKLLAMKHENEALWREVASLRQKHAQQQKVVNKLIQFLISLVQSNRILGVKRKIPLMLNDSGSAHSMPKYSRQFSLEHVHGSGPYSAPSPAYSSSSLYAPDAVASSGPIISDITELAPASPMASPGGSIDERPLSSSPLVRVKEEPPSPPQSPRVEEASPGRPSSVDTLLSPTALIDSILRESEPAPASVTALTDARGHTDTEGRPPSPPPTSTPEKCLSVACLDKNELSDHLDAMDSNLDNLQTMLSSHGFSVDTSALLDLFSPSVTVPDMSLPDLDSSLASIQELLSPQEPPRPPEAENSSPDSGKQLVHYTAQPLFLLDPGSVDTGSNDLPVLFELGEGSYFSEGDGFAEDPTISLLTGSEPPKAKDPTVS
# Summary of the method: as §1
# SPIC = biological target: T8, SPIC (Homo sapiens, UniProt Q8N5J4 1-248); details: protein: recombinant; tags: N-terminal GST; dsDNA, one strand shown
# T8 sequence: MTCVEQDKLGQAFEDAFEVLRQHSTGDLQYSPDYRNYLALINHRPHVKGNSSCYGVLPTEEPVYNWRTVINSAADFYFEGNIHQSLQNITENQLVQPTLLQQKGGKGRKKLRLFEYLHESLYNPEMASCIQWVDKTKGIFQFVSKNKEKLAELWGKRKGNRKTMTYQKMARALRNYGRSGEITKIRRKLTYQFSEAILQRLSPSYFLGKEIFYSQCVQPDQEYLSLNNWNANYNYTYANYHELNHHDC
# Summary of the method: as §1
# ELF4 = ELF4 (Homo sapiens, UniProt Q99607 1-663); details: protein: recombinant; tags: N-terminal GST; dsDNA, one strand shown
# ELF4, sequence (Q99607 whole entry): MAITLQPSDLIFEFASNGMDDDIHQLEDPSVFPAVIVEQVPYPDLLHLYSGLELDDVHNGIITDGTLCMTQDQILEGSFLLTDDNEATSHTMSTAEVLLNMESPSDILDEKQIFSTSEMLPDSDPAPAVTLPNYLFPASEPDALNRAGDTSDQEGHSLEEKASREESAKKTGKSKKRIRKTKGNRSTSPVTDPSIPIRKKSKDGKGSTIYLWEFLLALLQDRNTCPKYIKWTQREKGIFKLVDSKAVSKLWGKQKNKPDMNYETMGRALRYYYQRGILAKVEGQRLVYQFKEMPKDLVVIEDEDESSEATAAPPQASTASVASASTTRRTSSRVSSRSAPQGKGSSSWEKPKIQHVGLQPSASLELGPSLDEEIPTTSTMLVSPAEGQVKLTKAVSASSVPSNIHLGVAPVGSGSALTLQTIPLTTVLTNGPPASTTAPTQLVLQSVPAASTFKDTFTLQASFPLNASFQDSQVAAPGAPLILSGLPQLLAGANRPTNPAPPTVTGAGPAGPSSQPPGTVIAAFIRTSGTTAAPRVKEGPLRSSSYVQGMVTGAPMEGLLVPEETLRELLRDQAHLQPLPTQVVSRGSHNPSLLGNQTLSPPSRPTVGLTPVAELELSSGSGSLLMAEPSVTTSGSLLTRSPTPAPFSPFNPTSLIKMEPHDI
# Summary of the method: as §1
# ELK4 = biological target: T9, ELK4 (Homo sapiens, UniProt P28324-2 1-405); details: protein: recombinant; tags: N-terminal GST; dsDNA, one strand shown
# T9 sequence: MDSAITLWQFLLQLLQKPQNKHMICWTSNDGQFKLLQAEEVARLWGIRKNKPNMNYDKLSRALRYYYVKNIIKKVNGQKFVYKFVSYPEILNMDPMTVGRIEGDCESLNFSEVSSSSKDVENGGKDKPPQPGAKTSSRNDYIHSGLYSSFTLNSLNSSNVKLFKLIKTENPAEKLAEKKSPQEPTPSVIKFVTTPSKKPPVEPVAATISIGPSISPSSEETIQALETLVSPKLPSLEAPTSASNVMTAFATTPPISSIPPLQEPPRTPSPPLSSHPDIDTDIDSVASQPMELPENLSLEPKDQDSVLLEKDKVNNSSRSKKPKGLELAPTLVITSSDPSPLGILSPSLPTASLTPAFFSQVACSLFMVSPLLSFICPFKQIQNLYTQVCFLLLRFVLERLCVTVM
# Summary of the method: as §1
# ETV2 = biological target: T10, ETV2 (Homo sapiens, UniProt O00321 1-342); details: protein: recombinant; tags: N-terminal GST; dsDNA, one strand shown
# T10 sequence: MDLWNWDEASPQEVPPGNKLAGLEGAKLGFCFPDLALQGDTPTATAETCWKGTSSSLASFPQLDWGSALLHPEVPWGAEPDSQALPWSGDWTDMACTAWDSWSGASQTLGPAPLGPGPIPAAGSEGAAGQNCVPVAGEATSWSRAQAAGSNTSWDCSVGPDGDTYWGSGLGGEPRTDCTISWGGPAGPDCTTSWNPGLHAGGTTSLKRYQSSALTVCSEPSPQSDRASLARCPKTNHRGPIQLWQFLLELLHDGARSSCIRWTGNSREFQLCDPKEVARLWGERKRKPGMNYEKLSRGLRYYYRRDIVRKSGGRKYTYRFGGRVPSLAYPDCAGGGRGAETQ
# Summary of the method: as §1
# ELF3 = biological target: T11, ELF3 (Homo sapiens, UniProt P78545 1-371); details: protein: recombinant; tags: N-terminal GST; dsDNA, one strand shown
# T11 sequence: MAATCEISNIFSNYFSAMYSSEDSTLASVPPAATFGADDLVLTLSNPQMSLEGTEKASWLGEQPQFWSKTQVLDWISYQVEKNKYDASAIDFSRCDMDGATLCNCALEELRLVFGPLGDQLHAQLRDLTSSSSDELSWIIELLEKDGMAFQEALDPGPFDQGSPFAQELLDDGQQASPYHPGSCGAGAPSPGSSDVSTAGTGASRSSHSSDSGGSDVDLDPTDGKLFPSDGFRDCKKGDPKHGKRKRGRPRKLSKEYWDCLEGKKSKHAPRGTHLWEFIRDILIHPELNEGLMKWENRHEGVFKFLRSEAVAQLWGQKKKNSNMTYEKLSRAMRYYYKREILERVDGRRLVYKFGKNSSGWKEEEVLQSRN
# Summary of the method: as §1
# CRX = CRX (Homo sapiens, UniProt O43186 1-299); details: protein: recombinant; tags: N-terminal GST; dsDNA, one strand shown
# CRX, sequence (O43186 whole entry): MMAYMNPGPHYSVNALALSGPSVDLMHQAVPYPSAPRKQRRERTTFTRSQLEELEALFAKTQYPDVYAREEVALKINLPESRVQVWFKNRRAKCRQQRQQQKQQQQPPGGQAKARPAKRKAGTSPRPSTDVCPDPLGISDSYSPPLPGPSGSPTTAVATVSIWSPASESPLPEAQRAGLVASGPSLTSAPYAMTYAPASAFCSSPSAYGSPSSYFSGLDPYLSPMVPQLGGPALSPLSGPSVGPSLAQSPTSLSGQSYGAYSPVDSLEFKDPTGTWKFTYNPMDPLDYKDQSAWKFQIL
# Summary of the method: as §1
# ETV1 = ETV1 (Homo sapiens, UniProt P50549 1-477); details: protein: recombinant; tags: N-terminal GST; dsDNA, one strand shown
# ETV1, sequence (P50549 whole entry): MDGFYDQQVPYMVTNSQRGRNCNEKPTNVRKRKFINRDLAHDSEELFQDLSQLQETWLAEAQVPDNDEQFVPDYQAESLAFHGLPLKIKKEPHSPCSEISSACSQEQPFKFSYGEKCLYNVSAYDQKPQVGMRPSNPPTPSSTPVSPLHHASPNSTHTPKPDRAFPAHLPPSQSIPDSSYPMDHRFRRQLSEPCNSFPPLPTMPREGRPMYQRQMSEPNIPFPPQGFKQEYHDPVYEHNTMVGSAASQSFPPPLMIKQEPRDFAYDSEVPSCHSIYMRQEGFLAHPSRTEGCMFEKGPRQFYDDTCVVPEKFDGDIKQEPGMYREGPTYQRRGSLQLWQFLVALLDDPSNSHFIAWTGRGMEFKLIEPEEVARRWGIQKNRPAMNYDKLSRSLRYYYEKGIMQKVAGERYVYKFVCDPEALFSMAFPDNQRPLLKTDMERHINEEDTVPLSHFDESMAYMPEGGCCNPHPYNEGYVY
# Summary of the method: as §1
sequence,measurement,setting,value
TGTTAA,binding signal,FLI1,"1.11 fold enrichment (6-mer frequency, TF over GST control)"
same,binding signal,ELK1,"1.15 fold enrichment (6-mer frequency, TF over GST control)"
same,binding signal,GABPA,"1.17 fold enrichment (6-mer frequency, TF over GST control)"
same,binding signal,ERG,"1.11 fold enrichment (6-mer frequency, TF over GST control)"
same,binding signal,ELF1,"1.09 fold enrichment (6-mer frequency, TF over GST control)"
same,binding signal,EHF,"1.03 fold enrichment (6-mer frequency, TF over GST control)"
same,binding signal,SPI1,"1.07 fold enrichment (6-mer frequency, TF over GST control)"
same,binding signal,SPIB,"1.13 fold enrichment (6-mer frequency, TF over GST control)"
same,binding signal,ELK3,"1.15 fold enrichment (6-mer frequency, TF over GST control)"
same,binding signal,FEV,"1.1 fold enrichment (6-mer frequency, TF over GST control)"
same,binding signal,ETV5,"1.05 fold enrichment (6-mer frequency, TF over GST control)"
same,binding signal,HSF1,"1.3 fold enrichment (6-mer frequency, TF over GST control)"
same,binding signal,SPIC,"1.19 fold enrichment (6-mer frequency, TF over GST control)"
same,binding signal,ELF4,"1.17 fold enrichment (6-mer frequency, TF over GST control)"
same,binding signal,ELK4,"1.16 fold enrichment (6-mer frequency, TF over GST control)"
same,binding signal,ETV2,"1.06 fold enrichment (6-mer frequency, TF over GST control)"
same,binding signal,ELF3,"1.24 fold enrichment (6-mer frequency, TF over GST control)"
same,binding signal,CRX,"1.67 fold enrichment (6-mer frequency, TF over GST control)"
same,binding signal,ETV1,"1.13 fold enrichment (6-mer frequency, TF over GST control)"
